# According to article PMC7862700, “An all-to-all approach to the identification of sequence-specific readers for epigenetic DNA modifications on cytosine”:
# How the values were obtained:
# Assay in all cases: DAPPL (digital affinity profiling via proximity ligation, sequencing); 10 mM Tris-HCl pH 7.5, 50 mM NaCl, 1 mM DTT, 4% glycerol, room temperature, 30 min; GST-TFs on glutathione beads, 16-mer random dsDNA library, 0.1% formaldehyde crosslink after washing; high values mean tight binding
# FLI1 = biological target: T1, FLI1 (Homo sapiens, UniProt Q01543 1-452); settings: protein: recombinant; tags: N-terminal GST; dsDNA, one strand shown
# T1 sequence: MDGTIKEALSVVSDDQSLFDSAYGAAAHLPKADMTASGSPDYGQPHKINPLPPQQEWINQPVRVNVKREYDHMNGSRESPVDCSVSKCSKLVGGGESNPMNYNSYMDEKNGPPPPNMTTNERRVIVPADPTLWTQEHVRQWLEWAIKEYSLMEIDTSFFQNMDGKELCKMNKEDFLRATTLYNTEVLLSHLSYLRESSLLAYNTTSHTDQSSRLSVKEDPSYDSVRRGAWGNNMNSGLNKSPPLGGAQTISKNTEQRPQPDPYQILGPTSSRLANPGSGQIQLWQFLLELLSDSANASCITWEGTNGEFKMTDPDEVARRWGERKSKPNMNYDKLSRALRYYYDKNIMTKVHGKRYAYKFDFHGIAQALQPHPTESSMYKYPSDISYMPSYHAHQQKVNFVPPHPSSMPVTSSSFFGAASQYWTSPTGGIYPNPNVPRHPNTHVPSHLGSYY
# In short: (§1)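 Human transcription factors were made in yeast as GST fusions, captured on glutathione beads and barcoded with DNA. With a tag-only sample included, the pool was incubated with 200 nmole of a random double-stranded 16-mer DNA library in Tris/NaCl/DTT/glycerol buffer at room temperature for 30 min, then crosslinked with 0.1% formaldehyde after washing, ligated by proximity, amplified and sequenced. For binding signal, each hexamer's read frequency for a factor is divided by its frequency for the tag-only sample.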
# ELK1 = biological target: T2, ELK1 (Homo sapiens, UniProt P19419 1-428); settings: protein: recombinant; tags: N-terminal GST; dsDNA, one strand shown
# T2 sequence: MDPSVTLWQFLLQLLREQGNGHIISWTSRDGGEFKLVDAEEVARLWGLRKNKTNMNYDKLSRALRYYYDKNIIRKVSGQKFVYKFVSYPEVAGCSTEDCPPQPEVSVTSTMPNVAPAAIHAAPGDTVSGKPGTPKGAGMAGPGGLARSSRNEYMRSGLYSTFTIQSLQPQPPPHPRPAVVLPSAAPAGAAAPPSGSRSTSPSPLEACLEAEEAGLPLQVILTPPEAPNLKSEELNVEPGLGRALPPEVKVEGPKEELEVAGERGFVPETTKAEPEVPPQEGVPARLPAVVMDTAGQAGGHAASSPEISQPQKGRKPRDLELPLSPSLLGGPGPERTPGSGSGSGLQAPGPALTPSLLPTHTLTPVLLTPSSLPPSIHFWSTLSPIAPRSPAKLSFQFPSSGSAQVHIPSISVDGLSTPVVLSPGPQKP
# In short: as §1
# GABPA = biological target: T3, GABPA (Homo sapiens, UniProt Q06546 1-454); settings: protein: recombinant; tags: N-terminal GST; dsDNA, one strand shown
# T3 sequence: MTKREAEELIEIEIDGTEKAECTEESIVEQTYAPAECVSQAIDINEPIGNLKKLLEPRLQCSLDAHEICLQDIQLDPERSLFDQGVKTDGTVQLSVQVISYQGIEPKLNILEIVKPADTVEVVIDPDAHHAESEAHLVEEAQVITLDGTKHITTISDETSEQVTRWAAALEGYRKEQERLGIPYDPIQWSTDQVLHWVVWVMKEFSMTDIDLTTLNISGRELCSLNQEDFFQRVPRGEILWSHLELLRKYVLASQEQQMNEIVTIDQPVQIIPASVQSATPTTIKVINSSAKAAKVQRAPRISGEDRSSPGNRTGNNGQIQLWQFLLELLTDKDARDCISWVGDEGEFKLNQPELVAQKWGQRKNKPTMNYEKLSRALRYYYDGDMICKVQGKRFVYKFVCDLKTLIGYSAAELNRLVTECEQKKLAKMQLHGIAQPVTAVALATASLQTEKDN
# In short: as §1
# ERG = biological target: T4, ERG (Homo sapiens, UniProt P11308 1-479); settings: protein: recombinant; tags: N-terminal GST; dsDNA, one strand shown
# T4 sequence: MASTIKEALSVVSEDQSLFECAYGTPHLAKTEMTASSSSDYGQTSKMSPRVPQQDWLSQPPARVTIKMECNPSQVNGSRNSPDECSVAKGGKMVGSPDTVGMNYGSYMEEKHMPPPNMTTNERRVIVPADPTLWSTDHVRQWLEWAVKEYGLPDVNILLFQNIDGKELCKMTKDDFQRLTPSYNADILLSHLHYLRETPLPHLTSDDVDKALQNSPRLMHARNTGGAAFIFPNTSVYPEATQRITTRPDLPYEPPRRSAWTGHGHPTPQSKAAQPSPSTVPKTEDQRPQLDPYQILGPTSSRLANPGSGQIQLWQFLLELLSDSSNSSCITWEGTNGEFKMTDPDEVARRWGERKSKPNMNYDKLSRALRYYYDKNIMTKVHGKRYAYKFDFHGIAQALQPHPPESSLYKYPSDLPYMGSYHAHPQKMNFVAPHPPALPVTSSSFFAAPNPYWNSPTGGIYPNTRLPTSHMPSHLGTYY
# In short: as §1
# ELF1 = ELF1 (Homo sapiens, UniProt P32519 1-619); settings: protein: recombinant; tags: N-terminal GST; dsDNA, one strand shown
# ELF1, sequence (P32519 whole entry): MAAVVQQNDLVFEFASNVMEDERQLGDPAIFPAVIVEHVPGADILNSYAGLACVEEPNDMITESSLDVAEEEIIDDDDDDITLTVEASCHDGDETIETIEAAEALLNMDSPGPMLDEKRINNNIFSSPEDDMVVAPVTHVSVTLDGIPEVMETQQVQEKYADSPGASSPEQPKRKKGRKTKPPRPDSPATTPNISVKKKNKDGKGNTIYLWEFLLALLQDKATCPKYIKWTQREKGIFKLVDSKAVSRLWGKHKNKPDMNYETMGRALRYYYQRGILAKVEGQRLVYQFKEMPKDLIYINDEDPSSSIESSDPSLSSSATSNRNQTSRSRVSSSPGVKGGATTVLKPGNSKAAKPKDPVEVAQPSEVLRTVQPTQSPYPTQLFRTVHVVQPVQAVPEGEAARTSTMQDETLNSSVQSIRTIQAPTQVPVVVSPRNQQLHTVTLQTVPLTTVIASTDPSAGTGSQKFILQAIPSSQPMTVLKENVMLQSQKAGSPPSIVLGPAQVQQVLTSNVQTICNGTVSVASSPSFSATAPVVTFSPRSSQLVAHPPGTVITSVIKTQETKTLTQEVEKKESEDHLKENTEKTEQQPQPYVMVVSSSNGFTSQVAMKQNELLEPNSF
# In short: as §1
# EHF = biological target: T5, EHF (Homo sapiens, UniProt Q9NZC4 1-300); settings: protein: recombinant; tags: N-terminal GST; dsDNA, one strand shown
# T5 sequence: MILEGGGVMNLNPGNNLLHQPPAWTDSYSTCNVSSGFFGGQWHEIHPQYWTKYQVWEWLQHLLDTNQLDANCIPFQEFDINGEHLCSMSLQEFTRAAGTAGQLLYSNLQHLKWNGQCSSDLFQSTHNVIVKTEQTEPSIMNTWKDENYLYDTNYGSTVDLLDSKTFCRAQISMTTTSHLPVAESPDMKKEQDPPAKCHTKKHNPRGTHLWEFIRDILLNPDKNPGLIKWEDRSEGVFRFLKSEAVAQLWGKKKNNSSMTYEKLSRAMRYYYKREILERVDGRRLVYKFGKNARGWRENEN
# In short: as §1
# SPI1 = SPI1 (Homo sapiens, UniProt P17947 1-270); settings: protein: recombinant; tags: N-terminal GST; dsDNA, one strand shown
# In short: as §1
# SPIB = SPIB (Homo sapiens, UniProt Q01892 1-262); settings: protein: recombinant; tags: N-terminal GST; dsDNA, one strand shown
# SPIB, sequence (Q01892 whole entry): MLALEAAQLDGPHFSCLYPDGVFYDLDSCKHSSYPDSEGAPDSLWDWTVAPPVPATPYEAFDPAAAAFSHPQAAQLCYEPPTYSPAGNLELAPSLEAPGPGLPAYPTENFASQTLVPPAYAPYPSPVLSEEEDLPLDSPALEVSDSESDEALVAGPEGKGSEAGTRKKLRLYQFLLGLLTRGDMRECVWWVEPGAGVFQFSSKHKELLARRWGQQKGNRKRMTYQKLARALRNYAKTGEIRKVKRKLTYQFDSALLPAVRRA
# In short: as §1
# ELK3 = biological target: T6, ELK3 (Homo sapiens, UniProt P41970 1-407); settings: protein: recombinant; tags: N-terminal GST; dsDNA, one strand shown
# T6 sequence: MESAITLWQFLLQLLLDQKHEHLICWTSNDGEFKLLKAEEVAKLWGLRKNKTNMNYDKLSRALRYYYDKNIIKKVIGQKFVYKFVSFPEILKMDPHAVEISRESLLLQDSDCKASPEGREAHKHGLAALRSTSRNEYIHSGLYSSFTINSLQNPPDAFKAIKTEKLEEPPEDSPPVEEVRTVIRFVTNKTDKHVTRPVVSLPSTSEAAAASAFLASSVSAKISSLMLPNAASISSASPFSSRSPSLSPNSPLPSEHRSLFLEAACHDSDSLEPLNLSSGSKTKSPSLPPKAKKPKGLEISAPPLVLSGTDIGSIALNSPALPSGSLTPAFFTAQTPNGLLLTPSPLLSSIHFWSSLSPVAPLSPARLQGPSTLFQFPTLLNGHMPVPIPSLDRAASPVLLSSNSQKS
# In short: as §1
# FEV = biological target: T7, FEV (Homo sapiens, UniProt Q99581 1-238); settings: protein: recombinant; tags: N-terminal GST; dsDNA, one strand shown
# T7 sequence: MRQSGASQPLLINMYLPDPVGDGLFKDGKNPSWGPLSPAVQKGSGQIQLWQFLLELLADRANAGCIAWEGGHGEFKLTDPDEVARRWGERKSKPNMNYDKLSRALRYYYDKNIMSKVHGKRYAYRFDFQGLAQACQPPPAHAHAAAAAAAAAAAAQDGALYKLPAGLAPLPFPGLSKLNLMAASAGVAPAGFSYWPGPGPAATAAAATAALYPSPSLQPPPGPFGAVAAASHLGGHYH
# In short: as §1
# ETV5 = ETV5 (Homo sapiens, UniProt P41161 1-510); settings: protein: recombinant; tags: N-terminal GST; dsDNA, one strand shown
# ETV5, sequence (P41161 whole entry): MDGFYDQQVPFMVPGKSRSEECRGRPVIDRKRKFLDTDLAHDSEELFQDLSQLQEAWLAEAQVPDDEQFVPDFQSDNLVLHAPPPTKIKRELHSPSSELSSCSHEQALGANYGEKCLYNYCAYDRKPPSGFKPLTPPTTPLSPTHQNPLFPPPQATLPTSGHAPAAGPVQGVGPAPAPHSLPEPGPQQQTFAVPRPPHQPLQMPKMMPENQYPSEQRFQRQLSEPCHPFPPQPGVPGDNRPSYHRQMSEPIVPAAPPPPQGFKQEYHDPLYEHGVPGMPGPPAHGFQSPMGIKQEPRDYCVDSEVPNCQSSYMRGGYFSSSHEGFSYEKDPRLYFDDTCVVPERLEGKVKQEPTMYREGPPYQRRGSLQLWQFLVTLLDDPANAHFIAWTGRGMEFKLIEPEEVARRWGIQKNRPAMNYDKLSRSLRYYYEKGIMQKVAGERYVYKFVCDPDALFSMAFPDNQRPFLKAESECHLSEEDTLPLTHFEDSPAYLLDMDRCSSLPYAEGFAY
# In short: as §1
# HSF1 = HSF1 (Homo sapiens, UniProt Q00613 1-529); settings: protein: recombinant; tags: N-terminal GST; chain copies: 3; dsDNA, one strand shown
# HSF1, sequence (Q00613 whole entry): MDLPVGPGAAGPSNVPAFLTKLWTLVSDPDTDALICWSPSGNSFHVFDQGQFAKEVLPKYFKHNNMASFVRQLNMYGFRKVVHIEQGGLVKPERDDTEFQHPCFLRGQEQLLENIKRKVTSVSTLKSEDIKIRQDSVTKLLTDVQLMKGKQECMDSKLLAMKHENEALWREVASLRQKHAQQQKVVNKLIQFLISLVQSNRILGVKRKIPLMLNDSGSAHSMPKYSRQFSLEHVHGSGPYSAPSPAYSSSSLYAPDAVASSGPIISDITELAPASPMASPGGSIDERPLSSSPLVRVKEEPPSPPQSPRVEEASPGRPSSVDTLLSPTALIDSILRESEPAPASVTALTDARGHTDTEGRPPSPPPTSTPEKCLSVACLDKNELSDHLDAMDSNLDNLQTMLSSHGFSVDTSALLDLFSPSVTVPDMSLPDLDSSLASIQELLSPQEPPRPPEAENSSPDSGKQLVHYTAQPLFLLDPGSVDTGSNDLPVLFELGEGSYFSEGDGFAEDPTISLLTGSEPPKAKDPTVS
# In short: as §1
# SPIC = biological target: T8, SPIC (Homo sapiens, UniProt Q8N5J4 1-248); settings: protein: recombinant; tags: N-terminal GST; dsDNA, one strand shown
# T8 sequence: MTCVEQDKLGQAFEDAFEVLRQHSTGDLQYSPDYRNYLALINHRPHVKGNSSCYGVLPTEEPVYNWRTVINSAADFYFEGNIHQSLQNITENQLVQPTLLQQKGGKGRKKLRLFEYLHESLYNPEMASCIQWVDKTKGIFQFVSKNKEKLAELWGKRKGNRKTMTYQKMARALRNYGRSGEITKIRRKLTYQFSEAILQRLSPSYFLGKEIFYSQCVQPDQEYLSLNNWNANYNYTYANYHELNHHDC
# In short: as §1
# ELF4 = ELF4 (Homo sapiens, UniProt Q99607 1-663); settings: protein: recombinant; tags: N-terminal GST; dsDNA, one strand shown
# ELF4, sequence (Q99607 whole entry): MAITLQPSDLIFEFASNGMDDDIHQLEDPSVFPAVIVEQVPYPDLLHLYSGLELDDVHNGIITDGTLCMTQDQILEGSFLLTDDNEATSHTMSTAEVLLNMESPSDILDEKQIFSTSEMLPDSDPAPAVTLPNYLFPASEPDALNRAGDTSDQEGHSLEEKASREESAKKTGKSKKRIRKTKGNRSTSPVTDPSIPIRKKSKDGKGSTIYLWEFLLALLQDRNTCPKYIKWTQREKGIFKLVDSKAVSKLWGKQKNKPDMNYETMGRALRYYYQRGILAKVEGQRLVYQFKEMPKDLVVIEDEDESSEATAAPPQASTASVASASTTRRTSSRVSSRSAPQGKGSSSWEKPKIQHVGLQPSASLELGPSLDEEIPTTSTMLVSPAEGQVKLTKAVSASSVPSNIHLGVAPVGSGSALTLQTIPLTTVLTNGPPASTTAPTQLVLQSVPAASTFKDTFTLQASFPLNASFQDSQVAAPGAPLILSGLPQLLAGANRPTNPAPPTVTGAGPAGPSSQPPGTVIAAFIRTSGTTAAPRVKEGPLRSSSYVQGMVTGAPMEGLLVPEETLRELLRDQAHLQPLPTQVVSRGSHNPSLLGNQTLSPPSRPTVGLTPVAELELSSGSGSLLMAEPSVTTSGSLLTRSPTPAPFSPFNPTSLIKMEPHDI
# In short: as §1
# ELK4 = biological target: T9, ELK4 (Homo sapiens, UniProt P28324-2 1-405); settings: protein: recombinant; tags: N-terminal GST; dsDNA, one strand shown
# T9 sequence: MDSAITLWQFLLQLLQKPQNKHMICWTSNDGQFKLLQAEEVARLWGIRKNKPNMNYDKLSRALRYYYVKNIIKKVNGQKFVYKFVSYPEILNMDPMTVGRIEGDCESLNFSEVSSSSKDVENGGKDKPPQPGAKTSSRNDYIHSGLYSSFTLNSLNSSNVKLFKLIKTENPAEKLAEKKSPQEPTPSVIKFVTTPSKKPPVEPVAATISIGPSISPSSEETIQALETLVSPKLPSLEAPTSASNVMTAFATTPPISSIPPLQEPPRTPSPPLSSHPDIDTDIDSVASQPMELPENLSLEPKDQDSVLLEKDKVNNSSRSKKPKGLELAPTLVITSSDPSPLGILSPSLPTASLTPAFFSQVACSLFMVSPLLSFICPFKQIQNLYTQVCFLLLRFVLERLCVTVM
# In short: as §1
# ETV2 = biological target: T10, ETV2 (Homo sapiens, UniProt O00321 1-342); settings: protein: recombinant; tags: N-terminal GST; dsDNA, one strand shown
# T10 sequence: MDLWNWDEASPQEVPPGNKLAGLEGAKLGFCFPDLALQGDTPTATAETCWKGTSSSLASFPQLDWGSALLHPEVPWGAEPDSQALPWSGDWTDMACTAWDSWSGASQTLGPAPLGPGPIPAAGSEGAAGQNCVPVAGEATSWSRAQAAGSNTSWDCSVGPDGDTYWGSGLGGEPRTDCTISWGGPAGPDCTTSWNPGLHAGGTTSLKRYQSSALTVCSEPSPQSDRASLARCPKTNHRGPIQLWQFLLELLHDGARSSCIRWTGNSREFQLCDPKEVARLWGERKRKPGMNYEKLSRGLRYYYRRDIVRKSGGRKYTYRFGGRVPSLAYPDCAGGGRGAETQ
# In short: as §1
# ELF3 = biological target: T11, ELF3 (Homo sapiens, UniProt P78545 1-371); settings: protein: recombinant; tags: N-terminal GST; dsDNA, one strand shown
# T11 sequence: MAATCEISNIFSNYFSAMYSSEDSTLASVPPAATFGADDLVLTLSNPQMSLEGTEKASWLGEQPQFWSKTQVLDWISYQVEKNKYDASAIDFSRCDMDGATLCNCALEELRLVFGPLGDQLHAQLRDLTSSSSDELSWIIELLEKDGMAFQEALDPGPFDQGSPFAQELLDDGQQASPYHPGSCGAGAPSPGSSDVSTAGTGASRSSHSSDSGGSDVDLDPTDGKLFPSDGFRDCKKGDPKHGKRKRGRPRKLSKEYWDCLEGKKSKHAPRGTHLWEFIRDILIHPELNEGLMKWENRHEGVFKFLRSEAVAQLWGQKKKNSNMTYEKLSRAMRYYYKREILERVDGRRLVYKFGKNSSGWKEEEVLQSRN
# In short: as §1
# CRX = CRX (Homo sapiens, UniProt O43186 1-299); settings: protein: recombinant; tags: N-terminal GST; dsDNA, one strand shown
# CRX, sequence (O43186 whole entry): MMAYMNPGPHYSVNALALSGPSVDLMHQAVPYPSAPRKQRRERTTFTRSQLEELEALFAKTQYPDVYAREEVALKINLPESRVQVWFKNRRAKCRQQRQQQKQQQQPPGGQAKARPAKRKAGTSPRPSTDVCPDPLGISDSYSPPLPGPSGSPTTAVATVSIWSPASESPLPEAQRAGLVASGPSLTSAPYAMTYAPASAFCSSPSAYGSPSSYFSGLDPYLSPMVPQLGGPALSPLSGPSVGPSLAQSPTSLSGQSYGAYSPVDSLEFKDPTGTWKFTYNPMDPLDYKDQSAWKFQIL
# In short: as §1
# ETV1 = ETV1 (Homo sapiens, UniProt P50549 1-477); settings: protein: recombinant; tags: N-terminal GST; dsDNA, one strand shown
# ETV1, sequence (P50549 whole entry): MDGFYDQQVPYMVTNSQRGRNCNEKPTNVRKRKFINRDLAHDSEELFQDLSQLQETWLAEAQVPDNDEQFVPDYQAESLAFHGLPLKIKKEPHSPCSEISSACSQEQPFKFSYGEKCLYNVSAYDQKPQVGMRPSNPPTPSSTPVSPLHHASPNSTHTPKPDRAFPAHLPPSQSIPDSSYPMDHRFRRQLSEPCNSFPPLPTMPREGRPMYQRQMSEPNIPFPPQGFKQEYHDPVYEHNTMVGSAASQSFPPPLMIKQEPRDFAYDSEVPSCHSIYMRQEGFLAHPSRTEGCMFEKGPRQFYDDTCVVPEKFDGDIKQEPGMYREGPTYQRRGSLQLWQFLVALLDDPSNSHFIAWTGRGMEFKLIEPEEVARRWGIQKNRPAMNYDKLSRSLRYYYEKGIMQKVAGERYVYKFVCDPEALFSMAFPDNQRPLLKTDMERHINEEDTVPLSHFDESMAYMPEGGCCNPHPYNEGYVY
# In short: as §1
sequence,measurement,setting,value
GATTTC,binding signal,FLI1,"1.77 fold enrichment (6-mer frequency, TF over GST control)"
same,binding signal,ELK1,"1.78 fold enrichment (6-mer frequency, TF over GST control)"
same,binding signal,GABPA,"1.55 fold enrichment (6-mer frequency, TF over GST control)"
same,binding signal,ERG,"2.15 fold enrichment (6-mer frequency, TF over GST control)"
same,binding signal,ELF1,"1.62 fold enrichment (6-mer frequency, TF over GST control)"
same,binding signal,EHF,"1.71 fold enrichment (6-mer frequency, TF over GST control)"
same,binding signal,SPI1,"1.67 fold enrichment (6-mer frequency, TF over GST control)"
same,binding signal,SPIB,"1.72 fold enrichment (6-mer frequency, TF over GST control)"
same,binding signal,ELK3,"1.73 fold enrichment (6-mer frequency, TF over GST control)"
same,binding signal,FEV,"2.86 fold enrichment (6-mer frequency, TF over GST control)"
same,binding signal,ETV5,"1.92 fold enrichment (6-mer frequency, TF over GST control)"
same,binding signal,HSF1,"1.56 fold enrichment (6-mer frequency, TF over GST control)"
same,binding signal,SPIC,"1.65 fold enrichment (6-mer frequency, TF over GST control)"
same,binding signal,ELF4,"1.7 fold enrichment (6-mer frequency, TF over GST control)"
same,binding signal,ELK4,"1.64 fold enrichment (6-mer frequency, TF over GST control)"
same,binding signal,ETV2,"1.64 fold enrichment (6-mer frequency, TF over GST control)"
same,binding signal,ELF3,"1.62 fold enrichment (6-mer frequency, TF over GST control)"
same,binding signal,CRX,"1.52 fold enrichment (6-mer frequency, TF over GST control)"
same,binding signal,ETV1,"1.79 fold enrichment (6-mer frequency, TF over GST control)"
